PrP 5UTR inh: inhibition of PrP 5' UTR reporter expression; cell-based PrP 5' UTR mRNA reporter, plate reader; inhibition, % (no concentration beside the values); actives 0.35% (n = 340,000); in the data active = inhibition above about 52%; note: 0 = median of the neutral control wells
BJeLR viability: BJeLR cell viability loss; BJeLR (HRASV12) viability, CellTiter-Glo ATP luminescence, 48 h; inhibition, % (test concentration not listed); actives 0.17% (n = 300,000); in the data active = inhibition above about 50%; inconclusive = no clear call, values can overlap the other calls
PrPC surface inh: cell surface PrPC inhibition, primary TR-FRET screen. P04156. TR-FRET read-out. inhibition, % at 13.8 µM. actives 0.43% (n = 370,000). AID 720596; in the data active = inhibition above about 24%; note: 0% = median of the test wells and 100% = reference compound wells
DUSP3 inh: blocks human VHR1 dual specificity phosphatase; recombinant VHR phosphatase, pNPP absorbance; inhibition, % at 13.3 µM; actives 0.52% (n = 290,000); AID 1654; in the data active = inhibition above about 50%
Target sequence (P51452 whole entry, looked up): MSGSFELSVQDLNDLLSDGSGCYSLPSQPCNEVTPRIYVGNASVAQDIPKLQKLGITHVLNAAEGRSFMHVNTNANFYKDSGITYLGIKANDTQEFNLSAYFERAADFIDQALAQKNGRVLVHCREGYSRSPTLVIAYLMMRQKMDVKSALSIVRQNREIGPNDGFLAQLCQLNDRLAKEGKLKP
PfHsp40 yeast: compounds rescuing yeast from Plasmodium falciparum HSP40 toxicity; S. cerevisiae expressing PfHsp40, growth rescue, ATP luminescence; growth rescue, % at 12.5 µM; actives 0.68% (n = 340,000); AID 504582; in the data active = growth rescue above about 28%, passing the limit was not always enough; inconclusive = no clear call, values can overlap the other calls;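 note: yeast W303a lacking pdr1 and pdr3 grown in galactose medium; growth measured after three days at 30 °C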
MazF activator: activators of E. coli MazEF toxin-antitoxin RNase. P0AE70. FAM/BHQ RNA-DNA oligo cleavage fluorescence, 5 h. activation, % at 20 µM. actives 0.32% (n = 350,000); in the data active = activation above about 50%
Target sequence (P0AE70 whole entry, looked up): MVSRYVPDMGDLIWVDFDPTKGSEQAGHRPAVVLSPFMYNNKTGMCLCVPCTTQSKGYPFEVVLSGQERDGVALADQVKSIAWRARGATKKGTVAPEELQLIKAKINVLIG
Starred values were filed as active, the others as inactive; i = inactive; ? = inconclusive; . = not tested or not shown; ! = repeats disagree. Only some compounds are listed: those with a hit (about 2.1% of all), similar ones and a draw of the others.

SMILES | PrP 5UTR inh | BJeLR viability | PrPC surface inh | DUSP3 inh | PfHsp40 yeast | MazF activator
COc1cccc(CNS(=O)(=O)c2c(C(=O)N3CCCCC3)c(C)n(C)c2C)c1 | 5 | -6 | 3 | 54* | 0 | 10
COC(=O)c1cc2c(=O)c3ccccc3oc2nc1/C=C/N(C)C | -61 | 4 | -15 | 20 | 0 | 85*
O=C(O)c1ccccc1-c1c2cc(I)c(=O)c(I)c-2oc2c(I)c(O)c(I)cc12 | 7 | . | -117 | . | 34* | i
O=C(O)C1C2CCC(C2)C1C(=O)N1CCCC1 (stereo not drawn) | -11 | 27 | 4 | 8 | -2 | 3
Cn1c(-c2cccc(OCc3ccccc3)c2)nc2c1c(=O)[nH]c(=O)n2Cc1ccccc1 | -8 | . | -7 | 10 | 0 | 62*
COC(=O)C1=C(C)N(CC(C)C)C(=S)NC1c1cccc(OC)c1 (stereo not drawn) | . | . | -4 | . | . | .
CCOc1ccc(C2NC(=O)c3ccccc3O2)cc1OC (stereo not drawn) | 12 | -6 | 8 | 64 | -1 | 3
Cc1ccc(C(=O)NN=C2CCCCCC2)s1 | -6 | 3 | -1 | 44 | 0 | 6
Cc1ccc(-n2ncc3c2CC(C)(C)CC3NC(=O)c2ccccn2)cc1 (stereo not drawn) | 14 | 3 | 2 | 4 | 2 | 9
Cc1ccccc1Cn1nnc(C(=O)Nc2ccc3c(c2)OCCO3)c1N | -78 | -14 | 18 | . | 106* | 3
O=C(CN1CCN(c2ccccn2)CC1)Nc1ccccc1 | 6 | 3 | -3 | -10 | 26* | 10
C[C@H]1[C@@H](NC(=O)c2ccc(C(C)(C)C)cc2)CC[C@@]23CCCN2C(=O)CCC[C@@H]13 | . | . | -5 | . | . | .
CCN(C(=O)c1cccc(NC(=O)c2ccccc2)c1)C1CCCCC1 | -3 | 5 | -2 | 19 | 3 | 0
Cc1snc2sc(C(=O)c3ccc(Br)cc3)c(N)c12 | -59 | 0 | -4 | 12 | 1 | 16
COCc1[nH]nc2c1C(c1cc(OC)c(O)c(OC)c1)C(C#N)=C(N)O2 (stereo not drawn) | -3 | -10 | -8 | 1 | 1 | 195*
O=C(O)CCCC(=O)N1CCN(c2nc(-c3ccccc3Cl)c3cc(Br)ccc3n2)CC1 | -11 | 4 | 9 | 1 | 47* | 1
CCN(CC)c1ccc2cc(C(=O)NNC(=O)c3ccc(S(=O)(=O)N4CCCCC4)cc3)c(=O)oc2c1 | -15 | -6 | 0 | -2 | 1 | 75*
COc1ccc(N2CCN(CCNS(=O)(=O)c3ccc(C)cc3)CC2)cc1 | 11 | -4 | 6 | 26 | -4 | -6
O=Cc1ccc(O)c2ncccc12 | 12 | 64* | . | 28 | 628* | 0
CCn1cc(CNC(=O)CSc2nc(-c3ccc(OC)c(OC)c3)cc(C(F)(F)F)n2)c(C)n1 | -1 | 3 | 6 | 51* | 1 | -1
CCC1(CC)SC(N)=NC1=O | -12 | . | -9 | . | 0 | -2
c1ccc(Nc2nc(-c3ccccn3)cs2)cc1 | -90 | 2 | -13 | -10 | 317* | 7
COc1ccc(NS(=O)(=O)c2cccc3nsnc23)cc1OC | -25 | 1 | -13 | 51* | 1 | 12
COc1ccc(CCNC(=O)C2CC2)cc1 | -10 | 3 | 1 | . | 2 | 6
CC(NC(=O)COC(=O)c1ccc(OCC2CCCO2)cc1)c1ccccc1Cl (stereo not drawn) | -23 | . | 3 | . | 0 | 3
SMILES | PrP 5UTR inh | BJeLR viability | PrPC surface inh | DUSP3 inh | PfHsp40 yeast | MazF activator
CC(=O)Nc1ccc(Nc2nc(C)cc(C)n2)cc1 | -12 | 2 | -4 | 11 | 0 | 6
CC(=O)N1c2ccccc2N2C(c3c(C)c(C)cc(C)c3C)=NON12 | -18 | . | 10 | 33 | 0 | -15
COc1ccc(-n2c(O)c(/C=C3\C=Nc4ccccc43)c(=O)[nH]c2=O)cc1 | -13 | -3 | 0 | 1 | -1 | 304*
N/C(=N\OC(=O)c1cc(Br)ccc1Cl)c1ccccn1 | -82 | -3 | -5 | 20 | 2 | 4
O=C(Cc1ccc(S(=O)(=O)N2CCOCC2)s1)Nc1ccc(S(=O)(=O)N2CCCCC2)cc1 | -13 | -2 | . | . | 1 | -7
CCn1c(NC(=O)c2ccccc2)nc2ccccc21 | -28 | 4 | -12 | -13 | 3 | 11
O=c1c2[nH]c3ccccc3c2ncn1CCC1=CCCCC1 | -23 | 4 | 0 | 24 | ? | -3
Cc1ccc(CNC(=O)C2CCCCN2S(=O)(=O)c2ccccc2)cc1 (stereo not drawn) | -12 | -5 | 6 | 25 | 0 | 0
CCOC(=O)C1=CN(Cc2cccc(F)c2)S(=O)(=O)N(C)C1c1ccccc1 (stereo not drawn) | -54 | . | 8 | . | 0 | 2
CCOC(=O)C1=CN(Cc2cccc(F)c2)S(=O)(=O)N(C)C1c1cccc(OC)c1 (stereo not drawn) | -19 | . | 11 | . | 1 | 50*
CC(=O)c1ccc(N2CCN(S(=O)(=O)c3c(C(=O)N4CCCC4)c(C)n(C)c3C)CC2)cc1 | -3 | 2 | -12 | 2 | -2 | 7
COC(=O)COc1cccc(NC(=O)C(c2ccccc2)c2ccccc2)c1 | -3 | -6 | 6 | 19 | 0 | 2
COc1ccc([N+](=O)[O-])c(S(=O)(=O)c2ccc(Cl)cc2)n1 | -25 | 5 | 0 | -3 | 50* | 4
C/C(=N\N1C(C)CCCC1C)c1ccccc1O (stereo not drawn) | . | 11 | 6 | 53* | 0 | -2
CCCCc1ccc(NC(=O)CN(C)CC(=O)Nc2ccccc2Cl)cc1 | -13 | -7 | 14 | 4 | 36* | 1
Cc1c(C)c2cc(Cl)c(OCC(=O)Nc3ccccn3)cc2oc1=O | . | . | -3 | . | . | -55
O=C(NC(=S)NCc1ccccc1)c1cccc(Cl)c1 | -9 | 0 | 4 | 4 | 29* | 2
Cc1cccc(Nc2nnc(-c3ccc(C(=O)N4C[C@H]5C[C@H](C4)c4cccc(=O)n4C5)cc3)c3ccccc23)c1 | -16 | -12 | -26 | 25 | 84* | 8
COc1ccc(Nc2nc3ccccc3nc2-n2nc(C)cc2C)cc1 | -19 | 5 | -2 | 28 | 0 | 178*
CNC(=O)CSc1nc(-c2ccccc2)c(-c2ccccc2)o1 | -13 | 5 | -12 | 14 | 6 | -1
CCCC[C@@H]1CNCCN1CCCc1cc(OC)c(OC)c(OC)c1 | -18 | 9 | 4 | . | -1 | -3
CCCSc1ccc([C@H]2N[C@@](C)(C(=O)OC)[C@H]3C(=O)N(C)C(=O)[C@@H]23)cc1 | 2 | 11 | -2 | . | -2 | 3
O=C(NCc1cc(C(F)(F)F)ccc1Cl)c1cccc2c1C(=O)c1ccc(N3CCC(N4CCCCC4)CC3)cc1S2(=O)=O | . | . | 46* | . | . | -218
O=C(Nc1sc2c(c1C(=O)O)CCC2)c1ccccc1 | -21 | 2 | -8 | 52* | 7 | 3
Cc1ccc2[nH]c3c(c2c1)CCCC3C(N)=O (stereo not drawn) | -8 | 8 | 5 | 8 | 0 | 0

Screening results as filed in PubChem BioAssay.
